Assay outcomes: PubChem, National Center for Advancing Translational Sciences (NCATS)
Only some compounds are listed: those with a hit (about 19% of all), similar ones and a draw of the others.
DT40 TDP1 CPT: growth inhibition of DT40 Tdp1-/-;hTDP1 cells with camptothecin (screen for TDP1 inhibitors). chicken DT40 Tdp1-/-;hTDP1 cells + 20 nM CPT, ATP luminescence, 48 h. Potency, µM (series often up to 46.2 µM), for the others: at the top dose activity change, negative = growth inhibition, actives largely listed as inhibitors. 420,000 tested, 12% active. AID 686979; also: potency is read from the fitted curve at half-maximal effect; nearly all actives have a fitted effect of over 55% in size
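Cell growth measured by CellTiter-Glo luminescence after a minimum 48 h, 37 C compound exposure with 20 nM CPT in Tdp1-knockout DT40 cells stably expressing hTDP1, seeded 400/well; qHTS titration format.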
HT1080 IDH1KD tx: toxicity to HT-1080 IDH1 knockdown cells (counter line) | 360,000 tested, 2% active | Potency, µM (series often up to 46.1 µM), inactives show at the top dose activity, negative = toxicity, hits mostly cytotoxic | AID 686971 | HT-1080 IDH1 knockdown viability, ATP luminescence, 48 h;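 also: potency is read from the fitted curve at half-maximal effect; 0% = DMSO wells and -100% = cell-free medium wells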
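Viability of IDH1-knockdown HT-1080 fibrosarcoma cells was assessed by CellTiter-Glo after 48 h at 37 °C with titrated compound; concentration-effect curves were classified by fit quality and response size.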
IL-1B inflam inh: inhibitors of inflammasome signaling (IL-1 beta secretion). activity change, % at 57.5 µM. AID 743279. THP-1 LPS/ATP IL-1B secretion, AlphaLISA, 16 h; hits give low values. 360,000 tested, 4.7% active; in the data active = activity change below about -50%; inconclusive = mostly about -30% to -49%
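THP-1 cells pretreated 1 hr with compounds (up to 57.5 uM final), then stimulated with LPS (250 ng/mL final) plus ATP (1.25 mM final); secreted IL-1B measured by AlphaLISA after 16 hr, decreased signal indicating inhibition.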
HT1080-NT tox: kills 2HG-producing HT-1080-NT fibrosarcoma cells. HT-1080-NT fibrosarcoma viability, CellTiter-Glo ATP luminescence, 48 h. Potency, µM (top dose mostly 46.1 µM), inactives show top-dose activity, negative = less viability, actives largely listed as cytotoxic. 360,000 tested, 1.6% active. AID 686970;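 also: NT is the 2HG producing partner of a matched IDH1 knockdown line; potency is read from the fitted curve at half-maximal effect; 0% = DMSO-treated cells and -100% = media-only wells without cells; nearly all actives have a fitted effect of over 55% in size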
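750 cells/well, RPMI + 5% FBS; 2 h settle, compound pin-transfer, 48 h at 37 degrees C. CellTiter-Glo 10 min RT, luminescence. Normalized to DMSO and media-only wells.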
DT40 TDP1 no CPT: qHTS for Inhibitors of human tyrosyl-DNA phosphodiesterase 1 (TDP1): qHTS in cells in absence of CPT. DT40 Tdp1-/- hTDP1 cells, no CPT, ATP luminescence, 48 h. Potency, µM (highest dose often 46.2 µM), for inactives: at the top dose activity change, negative = growth inhibition, most hits filed as inhibitors. 420,000 tested, 15% active; also: potency is read from the fitted curve at half-maximal effect; nearly all actives have a fitted effect of over 55% in size
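Chicken DT40 Tdp1-/- cells complemented with human TDP1, screened without camptothecin (DMSO vehicle only), 400 cells/well. Compounds pin-transferred, cells incubated at 37 °C for at least 48 hr. Growth read as ATP-dependent luminescence (CellTiter-Glo, 30 min at RT).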
* marks the source's active call; other numbers are inactive results; i = inactive; u = inconclusive; x = not tested or not shown. Unless noted, calls follow the shape of the dose curve; as a rule, active = well fitted curve in the direction sought with a large enough effect; inconclusive = small, poorly fitted or top-dose-only effect, or another doubt; inactive = no such curve, though single readings can be large; an effect the other way counts as inactive or inconclusive. Unless noted, % is scaled to controls: 0 for no effect and ±100 for the full control effect.

SMILES	DT40 TDP1 CPT	HT1080 IDH1KD tx	IL-1B inflam inh	HT1080-NT tox	DT40 TDP1 no CPT
CC1CCCC(NC(=O)CN(C)S(=O)(=O)c2cccc3cccnc23)C1C (stereo not drawn)	u	6%	0	25%	-25%
CCCCCCC[n+]1ccc(/C=C/c2c[nH]c3ccccc23)c2ccccc21	1µM*	x	x	x	1.1µM*
Cc1ccc(Cl)cc1NS(=O)(=O)c1ccc(-n2cccn2)cc1	u	-18%	12	-21%	-19%
Cc1ccc(NC(=O)C(OC(=O)c2ccc(C=O)cc2)c2ccccc2)cc1Cl (stereo not drawn)	u	23µM*	-5	u	u
Cc1ccc(Nc2cc(C)c(O)c(C)c2)cc1	5.2µM*	0%	u	-6%	5.2µM*
CCOC(=O)C(=C1Nc2ccccc2N1)n1c(-c2cnccn2)nc2ccccc21	-19%	0%	-15	-2%	-25%
C=CCn1c(NCc2cc(Cl)ccc2O)nc2ccccc21	u	u	-69*	u	u
O=C(NCc1ccco1)c1ccc(OC2CCN(Cc3ccccn3)CC2)cc1	2%	-2%	u	4%	-3%
CCN(CC)C(=O)c1cc(C(C)(C)C)c(O)c(C(C)(C)C)c1	u	-11%	-12	6%	u
CCOc1ccc(NC(=O)c2sc(N3CCOCC3)nc2-c2ccccc2)cc1	u	-3%	-9	-9%	23µM*
Cc1nn(C)c(C)c1NC(=O)CSc1nc(C2CC2)nc2c1cnn2-c1ccccc1	u	-10%	41	-1%	u
CC(C)Oc1ccc(C(=O)Nc2cccc(S(=O)(=O)N3CCCC3)c2)cc1	29µM*	-14%	u	0%	21µM*
CCc1nc(SCC(=O)N2CCN(c3ccccc3)CC2)c2oc3ccccc3c2n1	26µM*	-17%	-67*	7%	21µM*
CC(=O)/C(=C/Nc1ccc(Oc2ccccc2)cc1)c1ccccc1	u	1%	u	-1%	18µM*
CCc1ccccc1NC(=O)CN1CCN(CC(=O)Nc2ccc(-c3ccccc3)cc2)CC1	u	5%	-3	16%	16µM*
S=C(NC1CCCC1)N1CCN(C/C=C/c2ccccc2)CC1	u	-3%	-66*	u	21µM*
O=C(NCc1ccco1)c1cccc(-c2nnc(-c3ccccc3)o2)c1	21µM*	-30%	-28	-6%	u
COc1ccc(NC(=O)c2cc([N+](=O)[O-])ccc2NC(=O)CNCc2ccccn2)c(OC)c1	u	u	-8	-21%	13µM*
CCC(C)NC(=S)Nc1ccc(F)cc1 (stereo not drawn)	-23%	4%	0	5%	-22%
Cc1ccc2c(C)nc(Nc3nc(CSc4nnc(C)s4)cc(=O)[nH]3)nc2c1	11µM*	u	u	u	20µM*
COc1cc2nc(C3CCC3)n(NC(=O)COc3ccccc3)c(=O)c2cc1OC	-12%	1%	10	7.1µM*	-17%
O=C(O)CC(c1ccc(Br)cc1)N1Cc2ccccc2C1=O (stereo not drawn)	33%	7%	2	8%	5%
O=C(c1ccc(Cn2cc(Br)cn2)cc1)N1N=C(C(F)F)CC1(O)C(F)F (stereo not drawn)	-20%	-1%	-5	-11%	u
Cc1ccc([N+](=O)[O-])cc1NC(=O)c1c(-c2ccccc2)noc1C	6%	1%	7	0%	1%
O=C1OC=NC1=Cc1ccccc1	-2%	19%	-9	7%	7%
O=C(Nc1ccc(Cl)c(S(=O)(=O)N2CCOCC2)c1)c1cc(-c2ccccn2)nc2ccccc12	u	-4%	u	u	23µM*
N#Cc1ccc(-c2cn3c(n2)SCC3)cc1	-15%	-8%	12	15%	-1%
O=C(Cc1c[nH]c2ccccc12)NC1(C(=O)NC2CCCC2)CCCCC1	1%	15%	9	9%	-11%
